The panel holds about 79,000 compounds, 15% with a hit somewhere; the sample as a whole holds those more often. The source made the active and inactive calls. No stated cut-off is given here; in the data, active means growth inhibition above about 70%; inactive means the rest.
Columns and labels:
[1] = NCI Yeast Anticancer Drug Screen. Data for the rad50 strain (AID 155);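 further: 0% = growth of vehicle-only cultures of the same strain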; conditions: S. cerevisiae rad50 strain growth inhibition; at 50.0 µM; hits give high values
Summary of the method: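 DNA repair mutant yeast, compound exposure, growth read-out; inhibition is taken relative to vehicle.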

[2] = NCI Yeast Anticancer Drug Screen. Data for the mec2-1 strain (AID 157); conditions: S. cerevisiae mec2-1 strain, at 50.0 µM, hits give high values
Summary of the method: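 Yeast mec2-1 mutant treated with compound. Readout: growth inhibition vs vehicle controls.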

[3] = NCI Yeast Anticancer Drug Screen. Data for the sgs1 mgt1 strain (AID 161);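 further: 0% = growth of cultures given vehicle only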; conditions: S. cerevisiae sgs1 mgt1 strain, at 50.0 µM, hits give high values
Summary of the method: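 Mutant yeast exposed to compound; growth scored against vehicle-only wells.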

[4] = NCI Yeast Anticancer Drug Screen. Data for the cln2 rad14 strain (AID 165);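 further: 0% = growth equal to vehicle treated cultures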; conditions: S. cerevisiae cln2 rad14 strain, at 50.0 µM, hits give high values
Summary of the method: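 cln2 rad14 yeast strain; compound exposure; growth inhibition read vs vehicle controls.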

[5] = NCI Yeast Anticancer Drug Screen. Data for the bub3 strain (AID 167); conditions: S. cerevisiae bub3 mutant strain, at 50.0 µM, hits give high values
Summary of the method: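 In this screen, a yeast mutant lacking normal mitotic checkpoint function is challenged with compound. Relative growth versus vehicle gives the inhibition value.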

[6] = NCI Yeast Anticancer Drug Screen. Data for the mlh1 rad18 strain (AID 175); conditions: S. cerevisiae mlh1 rad18 strain growth inhibition; at 50.0 µM; hits give high values
Summary of the method: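 Yeast w/ defined DNA-repair lesions; compound exposure; growth vs vehicle controls → % inhibition.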

Measured: growth inhibition

CCOC1=C/C(=N\NC(N)=O)CCC1
inactive: [1] 9.35% | [2] 7.2% | [3] -1.1% | [4] 27.8% | [5] 3.95% | [6] 0.1%

CCN(CC)CCOC(=O)c1ccc(NC(=O)Nc2ccc(Br)cc2)cc1
inactive: [1] 4.6% | [2] -4.95% | [3] 30.1% | [4] 0.25% | [5] 8.05% | [6] 11.2%

Cn1c(=O)c2c(ncn2CCNC(c2ccccc2)c2cccc(Cl)c2)n(C)c1=O (stereo not given)
inactive: [1] 6% | [2] -8.05% | [3] 4.35% | [4] -8.3% | [5] 0.8% | [6] 12.8%

COc1ccc(N2N=NCC2c2ccccc2[N+](=O)[O-])cc1 (stereo not given)
inactive: [1] -10.6% | [2] -11.9% | [3] 14.2% | [4] -37.4% | [5] 13.6% | [6] 20.4%

Cc1c[n+]2c(C)cccc2n1C
inactive: [1] 10.9% | [2] 27.9% | [3] 27.1% | [4] -26.2% | [5] -8.05% | [6] 3.65%

Cc1cc(Br)cc(C)c1NC(=O)C(=O)CC(=O)c1sc(-n2nc(-c3ccccc3)cc2-c2ccccc2)nc1C
inactive: [1] 5.7% | [2] 1.75% | [3] -32.5% | [4] 28.5% | [5] 33.8% | [6] 15.7%

c1ccc(N=C2NNC(=Nc3ccccc3)NN2)cc1
inactive: [1] -17.9% | [2] 2.2% | [3] 5.4% | [4] 1.85% | [5] 3.35% | [6] 7.65%

Cc1nc(C(F)(F)F)cc(=O)[nH]1
inactive: [1] 7.4% | [2] -3.6% | [3] 15.7% | [4] -1.25% | [5] -5.4% | [6] 51%

N#CCCN(CCC#N)c1ccc(CC2C(=O)N(c3cccc(S(=O)(=O)O)c3)N=C2C(=O)O)cc1 (stereo not given)
inactive: [1] -19.4% | [2] -26.8% | [3] -23.1% | [4] 6.65% | [5] -15.9% | [6] -32.1%

CCC(=O)C(CC)Cc1ccc(OC)c(OC)c1 (stereo not given)
inactive: [1] 1.4% | [2] -15.9% | [3] -11.8% | [4] -5.55% | [5] 6.55% | [6] 2.25%

OCCOCC#CCOCCO
inactive: [1] 3.9% | [2] -0.25% | [3] -2.35% | [4] -7.45% | [5] -9.25% | [6] 9.3%

CCOC(=O)c1ccc(N=C(N)N)cc1
inactive: [1] 23% | [2] 9.85% | [3] 19.8% | [4] 11% | [5] 17.2% | [6] 19.6%

CC(C)CCNCC(C)(C)OC(=O)c1ccc([N+](=O)[O-])cc1
inactive: [1] 34.6% | [2] 19.2% | [3] 51.9% | [4] 31.3% | [5] 30.4% | [6] 33.2%

Cc1cc(C)nc(Nc2nc3ccc([N+](=O)[O-])cc3[nH]2)n1
inactive: [1] 0.5% | [2] -5.3% | [3] 5.5% | [4] -7.4% | [5] -5.05% | [6] -4.85%

CC(=O)OCC(OC(C)=O)C(OC(C)=O)C(OC(C)=O)C(OC(C)=O)C(C=O)OC(C)=O (stereo not given)
inactive: [1] -31.6% | [2] -1.7% | [3] 11.7% | [4] -37.2% | [5] -1.25% | [6] -7.95%

Cc1ccnc(NC(=O)Nc2ccccc2Cl)c1
inactive: [1] 9.65% | [2] 8.15% | [3] 1.3% | [4] 3.15% | [5] 21% | [6] 12%

CCOC(=O)[C@H](Cc1ccccc1)NC(=O)c1nc[nH]c1[N+](=O)[O-]
inactive: [1] -10.1% | [2] -9.25% | [3] -31.1% | [4] 5.6% | [5] 1.2% | [6] -34%

CC(C)(O)c1cc(Cl)ccc1Sc1ccccc1
inactive: [1] -20.6% | [2] -15.2% | [3] -8.85% | [4] 13.7% | [5] 4.85% | [6] -8.2%

Cc1noc(C)c1CCCOC1COc2ccccc2OCCOCCOc2ccccc2OC1
inactive: [1] -4.7% | [2] -7.15% | [3] -5.8% | [4] -21.1% | [5] -9.15% | [6] -5.25%

CCCCC(C(N)=O)C(C)(C)C(=O)O (stereo not given)
inactive: [1] -6% | [2] -0.45% | [3] 4.9% | [4] -21.2% | [5] 9.85% | [6] -1.75%

CC/C(=N/O)C(C)C(=O)CCC(=O)Nc1ccc(Cl)cc1 (stereo not given)
inactive: [1] -11.6% | [2] -7% | [3] 0.15% | [4] 7.35% | [5] 8.15% | [6] -5.65%

Nc1nc(N)c2nonc2n1
inactive: [1] -3.7% | [2] -20.8% | [3] -10.8% | [4] -26.2% | [5] -2.85% | [6] 2%

O=[N+]([O-])c1ccc(-c2nc3ccncc3[nH]2)cc1
inactive: [1] -22.6% | [2] -7.4% | [3] -15.2% | [4] -21.6% | [5] -6.85% | [6] -12.6%

C1OC[C@@H]([C@H]2COCO2)O1
inactive: [1] -15.4% | [2] -11.4% | [3] -7% | [4] -0.8% | [5] 1.95% | [6] -11.7%

CN(C)CCN(C=O)CCN(C)C
inactive: [1] 9.85% | [2] 3.95% | [3] 4.5% | [4] -9.1% | [5] 0.6% | [6] -0.2%

CCC(CC)C(=O)OCCOCCOCCOC(=O)C(CC)CC
inactive: [1] -9.3% | [2] -16.8% | [3] -2.15% | [4] 6.8% | [5] -3.35% | [6] 1%

O=C1NC(=O)C(=CN2C(=O)/C(=C/c3ccc([N+](=O)[O-])cc3)SC2=S)C(=O)N1
inactive: [1] -0.4% | [2] 33.2% | [3] 40.6% | [4] 20.4% | [5] 20.6% | [6] 21.9%

CSCNC(=O)Nc1ccccc1
inactive: [1] 30.4% | [2] 33.9% | [3] 19.1% | [4] 0.25% | [5] 15% | [6] 8.9%

O=C1C(=Cc2ccccc2)C(=O)c2ccccc21
inactive: [1] 2.55% | [2] 25.6% | [3] 8.65% | [4] -17.6% | [5] 24.7% | [6] 9.3%

CCNC(=O)C1CC2C=CC1C2 (stereo not given)
inactive: [1] -1.25% | [2] 2.1% | [3] 4.2% | [4] 12.6% | [5] 3.05% | [6] 1.5%

CC1CN(C(=S)Nc2ccccc2)CCN1c1ccccc1 (stereo not given)
inactive: [1] 4.15% | [2] -2.35% | [3] -4.15% | [4] -34.8% | [5] 9.3% | [6] -5.45%

CCCCCC(=O)Cc1cc(O)cc2c1C(=O)Oc1cc(O)c(C(=O)O)c(CCCCC)c1O2
inactive: [1] 26.1% | [2] 7.45% | [3] 32% | [4] 17.8% | [5] 16.4% | [6] 16.9%

CCOC(=O)COc1ccc(C)c2c1C(=O)CC2
inactive: [1] -11.2% | [2] -12.9% | [3] -13.2% | [4] -25.9% | [5] -19.1% | [6] -9.9%

CC1(C)N=C(N)NC(Nc2ccccc2)=N1
inactive: [1] -0.2% | [2] -6.5% | [3] -27.6% | [4] -26.9% | [5] -10.8% | [6] -0.05%

CC(=O)CC(=O)NN(C)C
inactive: [1] -4.8% | [2] -32.4% | [3] -28.9% | [4] 8.5% | [5] -36.4% | [6] 9.85%

COc1ccc(NC(=O)C(=O)Cc2ccc([N+](=O)[O-])c([N+](=O)[O-])c2CC(=O)C(=O)Nc2ccc(OC)cc2OC)c(OC)c1
inactive: [1] 0.35% | [2] -36.1% | [3] -44% | [4] 17.8% | [5] 6.15% | [6] 8.05%

O=C(O)c1ccoc1-c1ccccc1
inactive: [1] 12.7% | [2] -6.05% | [3] 10.7% | [4] -26.9% | [5] -7.55% | [6] 22.2%

Cn1c(=O)c2[nH]c(SCc3cccnc3)nc2n(C)c1=O
inactive: [1] -4.35% | [2] -11.1% | [3] 6.85% | [4] -44.9% | [5] 4.7% | [6] -10.6%

COc1ccc(C2OC3=C(Nc4ccc([N+](=O)[O-])cc4N3)C2=O)cc1 (stereo not given)
inactive: [1] -7.25% | [2] -19.3% | [3] -16.8% | [4] -5.35% | [5] -37.9% | [6] -5.8%

CSc1c(S(C)=O)[nH]c2cc(Br)cc(Br)c12 (stereo not given)
active: [1] 84.2% | [2] 89.3% | [3] 88.7% | [4] 71.6% | [5] 89.4% | [6] 85.2%
